Source: PubChem BioAssay AID488969 (Vanderbilt High Throughput Screening Facility, 2010)
Over roughly 110,000 compounds, “z-score” has its median near -0.1; the highest 2% begin near 2. Shown is part of a subset that was picked to be rich in the highest values. The source made the active and inactive calls.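 How the source made its calls: active means z-score in the third read window above 3 or below -3; inactive means the rest.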

molecular target: Metabotropic glutamate receptor 8 (Rattus norvegicus) (UniProt P70579); assay: rat mGluR8 modulators via GIRK flux, primary screen, cell-based, thallium flux, HTS (AID 488969); conditions: HEK293 rat mGluR8, GIRK (G protein-gated inwardly rectifying potassium channel) thallium flux, FluoZin2; at 10 µM; stronger effect = higher value; submaximal glutamate (EC20) added with thallium
Sequence (P70579 whole entry, looked up): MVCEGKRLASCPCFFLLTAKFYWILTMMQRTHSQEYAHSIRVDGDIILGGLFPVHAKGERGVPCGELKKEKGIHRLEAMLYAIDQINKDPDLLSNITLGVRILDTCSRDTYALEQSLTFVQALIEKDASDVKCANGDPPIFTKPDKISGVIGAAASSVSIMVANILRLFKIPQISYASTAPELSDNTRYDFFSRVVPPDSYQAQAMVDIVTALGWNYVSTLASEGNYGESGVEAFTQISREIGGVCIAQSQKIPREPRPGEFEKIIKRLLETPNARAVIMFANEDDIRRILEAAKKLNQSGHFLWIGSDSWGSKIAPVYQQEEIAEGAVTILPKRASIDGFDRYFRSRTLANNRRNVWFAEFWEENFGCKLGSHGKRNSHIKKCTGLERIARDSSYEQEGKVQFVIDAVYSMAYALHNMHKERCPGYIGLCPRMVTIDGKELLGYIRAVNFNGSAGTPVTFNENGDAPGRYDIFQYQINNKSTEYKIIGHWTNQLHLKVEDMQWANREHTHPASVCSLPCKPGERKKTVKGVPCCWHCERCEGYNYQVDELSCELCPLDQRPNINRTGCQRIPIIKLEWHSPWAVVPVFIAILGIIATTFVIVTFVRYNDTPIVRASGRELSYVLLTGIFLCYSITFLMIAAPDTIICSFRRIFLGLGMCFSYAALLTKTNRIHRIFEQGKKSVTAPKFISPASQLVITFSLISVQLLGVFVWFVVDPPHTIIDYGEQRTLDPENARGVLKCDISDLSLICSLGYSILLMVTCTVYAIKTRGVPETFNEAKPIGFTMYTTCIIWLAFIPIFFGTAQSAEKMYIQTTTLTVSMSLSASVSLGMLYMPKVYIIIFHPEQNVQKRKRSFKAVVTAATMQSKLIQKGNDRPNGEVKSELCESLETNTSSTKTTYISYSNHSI

Row | Structure (SMILES) | z-score
1 | CC(C)CC(=O)NC(=S)N(Cc1ccccc1)Cc1ccccc1 | 8.66 (active)
2 | Cc1ccccc1NC(=S)NC(=O)CCc1ccccc1 | 2.94
3 | COc1ccc(-n2c(SCCC(=O)O)nnc2-c2ccncc2)cc1 | 0.658
4 | CCOc1ncccc1C(=O)OCC(=O)N1CC(=O)Nc2ccccc21 | 2.36
5 | CCn1cnc2sc(C(=O)Nc3ccc4c(c3)OCO4)c(C)c2c1=O | -0.145
6 | CC(c1ccccc1)N1C(=O)c2ccc(C(=O)NCc3ccco3)cc2C1=O (stereo not drawn) | -0.54
7 | CCCCC(=O)Nc1nn(CCC)c2nc3ccccc3cc12 | -1.22
8 | CS(=O)(=O)c1ccc2nc(NC(=O)Nc3ccc(Cl)cc3)sc2c1 | 0.161
9 | O=C(NCc1ccc(F)cc1)c1cc(S(=O)(=O)N2CCOCC2)ccc1F | 0.0221
10 | CCCCCCC1CC(CSc2ncn[nH]2)OC1=O (stereo not drawn) | -0.0128
11 | CC1=C(C(=O)OC(C)C)C(c2cncc(-c3ccc(F)cc3)c2)C(C#N)=C(N)O1 (stereo not drawn) | -0.367
12 | C/C(=N\NC(=O)COc1ccc(C(C)(C)C)cc1)c1ccc(-n2ccnc2)cc1 | 0.123
13 | Cc1c(NC(=O)C(=O)/C=C(/O)c2ccccc2)c(=O)n(-c2ccccc2)n1C | -0.309
14 | CC1(C)N=C(N)NC(Nc2ccc(Br)cc2)=N1 | -0.00115
15 | CCCCN(CC)CCNC(=O)c1cc2c(=O)n(C)c3ccccc3c2n1C | 2.85
16 | Fc1cc(F)c2nc(Nc3nc4cc5c(cc4s3)OCO5)sc2c1 | 1.9
17 | COc1cccc(-c2nnc(-c3ccc(C(F)(F)F)cc3)o2)c1 | -0.245
18 | CCOC(=O)c1ccc(N2C(=O)C3ON(c4ccccc4)C(c4ccco4)C3C2=O)cc1 (stereo not drawn) | -0.354
19 | COc1ccc(/C=C2\NC(=S)N(CC3CCCO3)C2=O)c(OC)c1 (stereo not drawn) | 0.39
20 | CN(C)CCCOC(=O)c1ccc(Cl)cc1Cl | 0.77
21 | OCCCCCN=c1cc(-c2ccccc2)oc2ccc(Cl)cc12 | -0.493
22 | C=CCN(CC=C)C(=S)NC(=O)c1ccc(-c2ccccc2)cc1 | 11.4 (active)
23 | c1coc(Cn2c(SCc3nc4ccccc4[nH]3)nnc2-c2cccs2)c1 | -0.59
24 | CCCC(C)NC(=O)c1ccc2[nH]c3c(c2c1)CC(C)CC3 (stereo not drawn) | -0.815
25 | Cc1cccc(C(=O)NCCc2nnc(SCC(=O)Nc3nc(C)cs3)n2C)c1 | 2.62

Row | Structure (SMILES) | z-score
26 | COc1cc(NC(=O)C2CC2C)c(C(=O)O)cc1OC (stereo not drawn) | -0.191
27 | CC(/C=N/n1c(-c2ccccc2)n[nH]c1=S)=C\c1ccco1 | 6.02 (active)
28 | CC1CCC(=C(C#N)C(=O)Nc2cccc(Cl)c2)CC1 (stereo not drawn) | -0.314
29 | CC(=O)C1=C(c2ccccc2)NC(=S)NC1c1cc(Cl)c(OC(C)C)c(Cl)c1 (stereo not drawn) | 0.616
30 | Cc1[nH]c2ccc(F)cc2c(=O)c1SC(F)(F)C(F)F | -1.3
31 | CC(=O)Nc1cccc(C(=O)OC(C(=O)c2ccc(C)cc2)c2ccccc2)c1 (stereo not drawn) | 0.508
32 | Cc1ccc(NC(=O)C2CCCN2S(=O)(=O)c2cccc3cccnc23)cc1F (stereo not drawn) | 2.9
33 | Cc1cc(NC(=O)c2cnc3ccccn3c2=O)no1 | -0.108
34 | Cc1ccc(C)c(OCC(=O)NCCN(C)C)c1 | 0.356
35 | COc1ccc(N2CCN(CC(=O)Nc3ccc(-n4cnnn4)cc3)CC2)cc1 | 1.05
36 | COCCCNCCCOc1ccc(Cl)cc1Br | 3.75 (active)
37 | CCCCCCc1cc2cc(C(N)=O)c(=N)oc2cc1O | -1.44
38 | O=C(N/N=C/c1c(Cl)cccc1Cl)c1ccc(F)cc1 | -0.476
39 | COc1cc(NC(=O)C(=O)NNC(=O)C2CCCCC2)c(OC)cc1Cl | 3.98 (active)
40 | CC1(C)CC(=O)N(CC(=O)NC2CCCC2)c2ccccc2S1(=O)=O | -0.29
41 | CCOC(=O)c1c(-c2ccc(OC)cc2)nc2nonc2c1N | 0.0715
42 | COc1ccc(CSc2nc3ccccc3[nH]2)cc1 | 0.53
43 | Cc1ccc(Cl)c(OCC(=O)Nc2sc(C)c(C)c2C#N)c1 | 0.877
44 | CN(C)/C=C/C(=O)/C=C/c1cn(-c2ncc(C(F)(F)F)cc2Cl)c2ccccc12 | 5.57 (active)
45 | O=C(Cc1ccccc1)Nc1c(C(=O)N2CCCCCC2)cnn1-c1ccccc1 | -0.477
46 | COc1ccc(OCC(O)Cn2c(Nc3ccccc3)nc3c2c(=O)n(C)c(=O)n3C)cc1 (stereo not drawn) | -0.45
47 | O=C(NC(=S)Nc1ccc(NC(=O)c2ccco2)cc1)c1ccccc1 | -0.416
48 | O=C(NCCc1ccc(Cl)cc1)Nc1cccc(Cl)c1 | 0.529
49 | Cc1cc(NC(=O)CSc2nc3ccccc3n2CC(=O)N2CCCCC2)no1 | 0.0584
50 | CN1C(=O)c2cccc(N(C)C)c2C1=O | -0.183

Row | Structure (SMILES) | z-score
51 | Cc1ccccc1C(=O)NNC(=O)CCC(=O)Nc1cccc(Cl)c1C | -0.34
52 | CC1(C)CC(NS(=O)(=O)c2ccc(S(=O)(=O)N3CCOCC3)cc2)CCO1 (stereo not drawn) | 2.05
53 | O=C1C2C3C=CC(CC3)C2C(=O)N1/N=C/c1ccccc1O (stereo not drawn) | -0.187
54 | CCOc1c(Cl)cc(Cl)cc1CNCCNCCO | 0.738
55 | Cc1ccc(-c2csc(NC(=S)NC(=O)c3cccs3)n2)cc1 | -0.267
56 | O=C(NC1CC1)c1ccc(CSCc2cccc(F)c2)o1 | 4.11 (active)
57 | COC(=O)c1cn(CC(=O)N2CCCCC2C)c2ccccc12 (stereo not drawn) | -0.213
58 | COc1ccc(CCNC(=O)COC(=O)c2ccc(Br)o2)cc1OC | 0.125
59 | COc1cccc(CNC(=O)Cc2nc3nc(C)cc(C)n3n2)c1 | -0.187
60 | CC(=O)n1cc(Nc2ccccc2C(=O)O)c2ccccc21 | -1.18
61 | Cc1cc(C)cc(C(=O)NC(=S)Nc2ccc3c(c2)OCCO3)c1 | -0.353
62 | FC(F)(F)c1ccc(CSc2nccn2-c2ccccc2)cc1 | 0.167
63 | Cc1ccc2nc(NC(=S)NC(=O)c3cccs3)sc2c1 | 4.64 (active)
64 | Cn1c(=O)oc2cc(S(=O)(=O)NC3CCCc4ccccc43)ccc21 (stereo not drawn) | 0.254
65 | CCOC(=O)c1ccccc1NC(=O)c1cn(-c2ccc(OC)cc2)c(=O)c2ccccc12 | -0.291
66 | O=C(Nc1ccccc1N1CCN(c2ccc(F)cc2)CC1)C12CC3CC(CC(C3)C1)C2 | -1.97
67 | Cc1cc(C)c2nc(SCC(=O)NCCN3C(=O)CSC3=O)cc(C)c2c1 | -0.238
68 | CC(C)(C)C(C(Oc1ccc(Cl)cc1)n1cncn1)n1nnnc1C(c1cccc(Cl)c1)N1CCCCC1 (stereo not drawn) | 0.12
69 | Cc1ccc2c(CC(=O)NNC(=O)c3ccccc3)coc2c1 | -0.29
70 | O=C(O)CCCN1C(=O)/C(=C/c2ccc(-c3nc4ccccc4s3)o2)SC1=S | 0.773
71 | Cc1cc(C)n(-c2ccc(C(=O)OCC(=O)Nc3ccc(S(=O)(=O)N4CCCCC4)cc3)cc2)n1 | -0.00692
72 | CCCc1ccc(OCC(=O)NNC(=S)NC(=O)c2ccco2)cc1 | 5.78 (active)
73 | Cc1onc(-c2c(F)cccc2Cl)c1C(=O)Nc1cccc2nsnc12 | 2.67
